The first test has as its target Hexose transporter 1 (Plasmodium falciparum) (UniProt O97467). Description: ST_JUDE_LEISH: Cytotoxicity at 2uM final concentration against transgenic Leishmania Mexicana promastigotes LmPfHT that are glucose transport deficient and complemented with the Plasmodium falciparum hexose transporter. Activity is measured by DNA content using SYBR green in vitro. Format: functional.
One may read the inhibition as the drop in the measured response relative to a control, in per cent. Take `CCN(CC)CCOc1c(Cl)cc(Cl)cc1CNCCCNc1cc(=O)c2ccccc2[nH]1`: the inhibition amounted to 1.03%.

For `CC(C)(C)c1ccc(CN2CCC(NC(=O)c3ccc(-c4ccccc4Cl)s3)CC2)cc1`, the inhibition is 7.04%.

As for `c1ccc(CN2CCC(NCc3cccc(-c4cncc5ccccc45)c3)CC2)cc1`, the inhibition came out at 7.7%.

`Cc1cc(NCc2ccccc2)nc(NCc2ccccc2)n1`: the inhibition was determined as 5.78%.

With `CC(=NNC(S)=NCCc1ccccc1)c1ccccn1`, the inhibition was found to be 68%.

Take `CCCCC(CC)CN1C(=O)C(c2ccccc2)(c2ccccc2)N=C1N` (stereo not given): the inhibition came out at 0.02%.

As for `CCc1ccc(C2CCN(CCCCNC(=O)c3ccc(-c4ccc(C(F)(F)F)cc4)cc3)CC2)c(OCCO)c1`, the inhibition was 7.58%.

As to `Fc1ccc(C=NNc2nc3ccccc3[nH]2)cc1`, the inhibition amounted to 13.1%.

`CCC(C)OC(=O)C1=C(C)NC2=C(C(=O)CC(c3ccc(OC)c(OC)c3)C2)C1c1cccc(O)c1` (stereo not given): the inhibition is 0.16%.

In the case of `CC(C)CCn1c(Sc2ccc(C#N)c([N+](=O)[O-])c2)nnc1-c1ccc(Cl)cc1`, the inhibition is 9.73%.

For `O=C(CN1CCCC1)Nc1cccc(C(=O)Nc2cccc(C(F)(F)F)c2)c1`, the inhibition came to 1.57%.

Turning to `Fc1ccc(Nc2ccnc3cc(-c4cccc(CN5CCCCC5)c4)ccc23)c(Cl)c1`, the inhibition amounted to 3.95%.

Regarding `O=C(NCCCCN1CCC(c2ccc3c(c2OCCO)CCCC3)CC1)c1ccc(-c2ccc(C(F)(F)F)cc2)cc1`, the inhibition turned out to be 0.12%.

Turning to `O=C(NCCN1CCCC1)c1cccc(-c2ccc(-c3nc4cc(F)ccc4[nH]3)cc2)c1`, the inhibition is -0.39%.

Take `O=C(Nc1ccccc1O)c1ccc(S(=O)(=O)c2ccc(Cl)cc2)cc1`: the inhibition stood at 4.67%.

Regarding `CCCCOc1c(CCNCCCCNCCc2cc(OC)c3ccccc3c2OCCCC)cc(OC)c2ccccc12`, the inhibition worked out at 5.5%.

`CCCCNS(=O)(=O)c1ccc(NC(=O)c2cc([N+](=O)[O-])ccc2Cl)cc1`: the inhibition turned out to be 0.49%.

For the compound `COc1cc(C(=O)NC2CCN(Cc3ccccc3)CC2)ccc1-c1cc2cc(Cl)c(Cl)cc2[nH]1`, the inhibition came to 4.32%.

For the compound `CC1(C)NC(N)=NC(=N)N1OCCCNC(=O)c1ccc(C(=O)NCCCON2C(=N)N=C(N)NC2(C)C)cc1`, the inhibition amounted to 0.77%.

`OCCN1CCN(C2Cc3ccc(F)cc3Sc3ccc(Cl)cc32)CC1` (stereo not given): the inhibition is -3.09%.

As to `COc1cc(Nc2ccnc3cc(-c4ccncc4)ccc23)cc(OC)c1OC`, the inhibition came out at 20.7%.

Take `C=CCc1cc(Br)ccc1OCCCOc1c(C)nc(N)nc1N`: the inhibition was 76%.

Consider `CC(=O)Oc1c(Cl)c(C)nc(C)c1-c1ccc(Oc2ccc(Cl)cc2)cc1`, for which the inhibition is 9.67%.

Consider `COc1ccc(CNC(=O)c2cc3c(=O)n4ccccc4nc3n(CCc3ccccc3)c2=N)cc1`, for which the inhibition turned out to be 12%.

Regarding `CC(=O)Nc1ccc2[nH]cc(C3CCN(CC4CCC(NC(=O)/C=C/c5ccccc5Cl)CC4)CC3)c2n1` (stereo not given), the inhibition is 5.52%.

For `O=C(Nc1ccc2oc(-c3ccc(Br)cc3)nc2c1)c1ccc([N+](=O)[O-])o1`, the inhibition stood at 6.94%.

Take `CCc1cccc(OCCCON2C(=N)N=C(N)NC2(C)C)c1`: the inhibition was 9.83%.

For the compound `CC(CCON1C(N)=NC(N)=NC1(C)C)c1ccc(Cl)c(Cl)c1` (stereo not given), the inhibition was determined as 41.4%.

With `CCCc1cc(Cc2cnc(N)nc2N)cc(CCC)c1OCCCCC(=O)OCC`, the inhibition is 2.3%.

Regarding `CN1CCCN(Cc2ccc(-c3cccc(NC(=O)c4cccc(Cl)c4)c3)cc2)CC1`, the inhibition was 9.2%.

`CN(C)c1ccc(-c2ccc(C(=O)NC3CCN(Cc4ccc(F)cc4)CC3)s2)cc1`: the inhibition is -1.68%.

On to `CCOc1cc(C)ccc1C1CCN(CCCCNC(=O)c2ccc(-c3ccc(C(F)(F)F)cn3)cc2)CC1`, for which the inhibition came to 9.74%.

`Cc1cc(N2CCCN(C)CC2)nc(Nc2ccc(Cl)cc2)n1`: the inhibition amounted to 1.73%.

Take `Cc1ncc(CN2CCC(C(=O)Nc3ccc(-c4nc5ccccc5o4)cc3)CC2)s1`: the inhibition is -3.66%.

For the compound `Cc1ccc(OC2CCN(CCCCC3(C)C(=O)Nc4ccccc43)CC2)cc1` (stereo not given), the inhibition was 15.1%.

`COC[C@H]1CCCN1Cc1ccc(-c2ccc(-c3nc4ccccc4[nH]3)s2)cc1`: the inhibition is 1.84%.

As for `c1ccc(Oc2ccc(Nc3ccnc4cc(-c5ccc(CNCCN6CCOCC6)o5)ccc34)cc2)nc1`, the inhibition worked out at 2.52%.

In the case of `COc1cc(NCCCNC(=O)c2cc3c(Cl)cc(Cl)cc3[nH]2)nc2ccccc12`, the inhibition amounted to 6.51%.

As for `O=C(Nc1ccc2ccccc2n1)c1ccccc1-c1ccccc1`, the inhibition turned out to be 2.19%.

Turning to `Cc1cc(CNC(=O)[C@H](CC2CCCCC2)Nc2ccc(C#N)c3ccccc23)c(C(F)(F)F)o1`, the inhibition stood at 1.57%.

The next test concerns the target Glucose transporter (Leishmania mexicana) (UniProt O61059). Description: ST_JUDE_LEISH: Cytotoxicity at 2uM final concentration against transgenic Leishmania Mexicana promastigotes LmGT2 that are glucose transport deficient and complemented with the L. Mexicana glucose transporter 2. Activity is measured by DNA content using SYBR green in vitro. Format: functional.
As to `CCN(CC)CCOc1c(Cl)cc(Cl)cc1CNCCCNc1cc(=O)c2ccccc2[nH]1`, the inhibition worked out at 4.06%.

Regarding `CC(C)(C)c1ccc(CN2CCC(NC(=O)c3ccc(-c4ccccc4Cl)s3)CC2)cc1`, the inhibition came out at 3.18%.

Take `c1ccc(CN2CCC(NCc3cccc(-c4cncc5ccccc45)c3)CC2)cc1`: the inhibition was 8.64%.

Turning to `Cc1cc(NCc2ccccc2)nc(NCc2ccccc2)n1`, the inhibition was found to be 4.43%.

With `CC(=NNC(S)=NCCc1ccccc1)c1ccccn1`, the inhibition was determined as 23.6%.

On to `CCCCC(CC)CN1C(=O)C(c2ccccc2)(c2ccccc2)N=C1N` (stereo not given), for which the inhibition amounted to 2.42%.

Regarding `CCc1ccc(C2CCN(CCCCNC(=O)c3ccc(-c4ccc(C(F)(F)F)cc4)cc3)CC2)c(OCCO)c1`, the inhibition came to 6.13%.

As for `Fc1ccc(C=NNc2nc3ccccc3[nH]2)cc1`, the inhibition amounted to 12.1%.

In the case of `CCC(C)OC(=O)C1=C(C)NC2=C(C(=O)CC(c3ccc(OC)c(OC)c3)C2)C1c1cccc(O)c1` (stereo not given), the inhibition came out at 1.16%.

Consider `CC(C)CCn1c(Sc2ccc(C#N)c([N+](=O)[O-])c2)nnc1-c1ccc(Cl)cc1`, for which the inhibition was 4.99%.

With `O=C(CN1CCCC1)Nc1cccc(C(=O)Nc2cccc(C(F)(F)F)c2)c1`, the inhibition was found to be 3.18%.

In the case of `Fc1ccc(Nc2ccnc3cc(-c4cccc(CN5CCCCC5)c4)ccc23)c(Cl)c1`, the inhibition stood at 3.3%.

Consider `O=C(NCCCCN1CCC(c2ccc3c(c2OCCO)CCCC3)CC1)c1ccc(-c2ccc(C(F)(F)F)cc2)cc1`, for which the inhibition worked out at 5.23%.

For the compound `O=C(NCCN1CCCC1)c1cccc(-c2ccc(-c3nc4cc(F)ccc4[nH]3)cc2)c1`, the inhibition is -1.28%.

In the case of `O=C(Nc1ccccc1O)c1ccc(S(=O)(=O)c2ccc(Cl)cc2)cc1`, the inhibition came out at 6.69%.

With `CCCCOc1c(CCNCCCCNCCc2cc(OC)c3ccccc3c2OCCCC)cc(OC)c2ccccc12`, the inhibition is 2.03%.

In the case of `CCCCNS(=O)(=O)c1ccc(NC(=O)c2cc([N+](=O)[O-])ccc2Cl)cc1`, the inhibition is -1.07%.

In the case of `COc1cc(C(=O)NC2CCN(Cc3ccccc3)CC2)ccc1-c1cc2cc(Cl)c(Cl)cc2[nH]1`, the inhibition came to 2%.

For `CC1(C)NC(N)=NC(=N)N1OCCCNC(=O)c1ccc(C(=O)NCCCON2C(=N)N=C(N)NC2(C)C)cc1`, the inhibition is 1.51%.

For the compound `OCCN1CCN(C2Cc3ccc(F)cc3Sc3ccc(Cl)cc32)CC1` (stereo not given), the inhibition is 0.59%.

In the case of `COc1cc(Nc2ccnc3cc(-c4ccncc4)ccc23)cc(OC)c1OC`, the inhibition amounted to 9.21%.

As to `C=CCc1cc(Br)ccc1OCCCOc1c(C)nc(N)nc1N`, the inhibition worked out at 57%.

`CC(=O)Oc1c(Cl)c(C)nc(C)c1-c1ccc(Oc2ccc(Cl)cc2)cc1`: the inhibition was determined as 4.45%.

With `COc1ccc(CNC(=O)c2cc3c(=O)n4ccccc4nc3n(CCc3ccccc3)c2=N)cc1`, the inhibition was 9.96%.

As for `CC(=O)Nc1ccc2[nH]cc(C3CCN(CC4CCC(NC(=O)/C=C/c5ccccc5Cl)CC4)CC3)c2n1` (stereo not given), the inhibition stood at 6.59%.

With `O=C(Nc1ccc2oc(-c3ccc(Br)cc3)nc2c1)c1ccc([N+](=O)[O-])o1`, the inhibition was 6.73%.

Turning to `CCc1cccc(OCCCON2C(=N)N=C(N)NC2(C)C)c1`, the inhibition is 8.16%.

In the case of `CC(CCON1C(N)=NC(N)=NC1(C)C)c1ccc(Cl)c(Cl)c1` (stereo not given), the inhibition was determined as 27.7%.

Turning to `CCCc1cc(Cc2cnc(N)nc2N)cc(CCC)c1OCCCCC(=O)OCC`, the inhibition was determined as 1.54%.

Consider `CN1CCCN(Cc2ccc(-c3cccc(NC(=O)c4cccc(Cl)c4)c3)cc2)CC1`, for which the inhibition is 9.24%.

With `CN(C)c1ccc(-c2ccc(C(=O)NC3CCN(Cc4ccc(F)cc4)CC3)s2)cc1`, the inhibition amounted to 3.76%.

Consider `CCOc1cc(C)ccc1C1CCN(CCCCNC(=O)c2ccc(-c3ccc(C(F)(F)F)cn3)cc2)CC1`, for which the inhibition was found to be 7.82%.

In the case of `Cc1cc(N2CCCN(C)CC2)nc(Nc2ccc(Cl)cc2)n1`, the inhibition was found to be 2.54%.

For the compound `Cc1ncc(CN2CCC(C(=O)Nc3ccc(-c4nc5ccccc5o4)cc3)CC2)s1`, the inhibition is -0.97%.

As for `Cc1ccc(OC2CCN(CCCCC3(C)C(=O)Nc4ccccc43)CC2)cc1` (stereo not given), the inhibition was 9.07%.

With `COC[C@H]1CCCN1Cc1ccc(-c2ccc(-c3nc4ccccc4[nH]3)s2)cc1`, the inhibition was 1.25%.

Take `c1ccc(Oc2ccc(Nc3ccnc4cc(-c5ccc(CNCCN6CCOCC6)o5)ccc34)cc2)nc1`: the inhibition is 2.3%.

On to `COc1cc(NCCCNC(=O)c2cc3c(Cl)cc(Cl)cc3[nH]2)nc2ccccc12`, for which the inhibition stood at 0.77%.

On to `O=C(Nc1ccc2ccccc2n1)c1ccccc1-c1ccccc1`, for which the inhibition is -0.78%.

As to `Cc1cc(CNC(=O)[C@H](CC2CCCCC2)Nc2ccc(C#N)c3ccccc23)c(C(F)(F)F)o1`, the inhibition was -1.16%.

These data come from ChEMBL document CHEMBL3433997, “St. Jude Leishmania screening dataset” (2016).
